Screens deposited in PubChem BioAssay by National Center for Advancing Translational Sciences (NCATS).
NS1 function inh – influenza NS1 inhibition; Potency, µM (titrated, usually from 46.1 µM), without a hit: at the highest dose activity, positive = more growth; 0.4% of 270,000 active; AID 2326; calls by dose curve; further: potency means the concentration at half of the fitted maximal effect; actives are rising curves; nearly all actives have a fitted effect of over 50% in size
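In this qHTS, NS1 from influenza A is expressed in budding yeast, where it slows growth. Cells are switched from glucose to 2% galactose medium (pH 6.0, -URA), treated with compound, and growth recovery is read at OD600.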
Pf growth 96h – P. falciparum growth inhibition at 96 hour, primary screen for plastid delayed-death inhibitors; 6.9% of 320,000 active; Potency, µM (doses to about 28.7 µM), for the others: top-dose activity change, negative = inhibition, usual class: inhibitors; P. falciparum luciferase reporter growth, 96 h; further: potency means the concentration at half of the fitted maximal effect; on the % scale 0 is the no-effect control and ±100 the full control effect
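P. falciparum expressing integrated firefly luciferase, in erythrocytes at 2% hematocrit, 0.05% parasitemia, incubated with compounds 96 h at 37 C, 5% CO2. Growth inhibition read as loss of luminescence; two-generation exposure targets delayed-death apicoplast inhibitors.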
Pf growth 48h – P. falciparum growth inhibition at 48 hours (one generation). 5.9% of 310,000 active. Potency, µM (titrated, usually from 28.7 µM), inactives show top-dose activity change, negative = inhibition, hits mostly inhibitors. P. falciparum luciferase growth in erythrocytes, 48 h; further: potency means the concentration at half of the fitted maximal effect; on the % scale 0 is the no-effect control and ±100 the full control effect
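Firefly luciferase activity from engineered P. falciparum reports growth; inhibitors lower the luminescent signal. Cultures contained 2% hematocrit erythrocytes at 0.1% final parasitemia.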
CHX counter – counter-screen for Shiga toxin inhibitors: cycloheximide protein synthesis inhibition | cell reporter, cycloheximide protein synthesis inhibition counterscreen | max response, % | 12% of 300,000 active | AID 2314; in the data active means max response mostly above about 13%, no sharp cut-off; inactive means mostly below about 14%; further: read at 38.3 µM for the half of the compounds with a filed dose; 0% is about no effect
Shiga toxin inh – Shiga toxin inhibition; 9.2% of 290,000 active; inhibition, % at 38.7 µM; Vero cells, Shiga toxin protein synthesis inhibition reporter; in the data active means inhibition mostly above about 28%, no sharp cut-off; inactive means mostly below about 43%; further: 0% is about no effect
The depositor's hits bear a star; ? = inconclusive; nt = not tested or not shown; [ ] = another dose, or the depositor's remark. Sampled rows, rich in hits. Any-hit rate of the full collection: about 21%. Unless noted, the call rests on the fitted dose curve; in most records, active means well fitted inhibition curve with a large enough effect; inconclusive means small, poorly fitted or top-dose-only effect, or another doubt; inactive means no such curve, though single readings can be large or run the other way.

SMILES | NS1 function inh | Pf growth 96h | Pf growth 48h | CHX counter | Shiga toxin inh
O=C(c1cccc(Cl)c1)C1CCCN(C(=O)c2ccoc2)C1 (stereo unspecified) | -2% | 10µM* | -8% | -2 | -4
CCC1(c2ccc(O)cc2)NC(=O)N(C)C1=O (stereo unspecified) | nt | nt | nt | -1 | -13
CSc1ccc(NC(=O)c2cccnc2)cc1C#N | nt | -5%[5.75 µM] | 22% | 13 | 51*
Cc1ccccc1CNC(=O)C(=O)Nc1nccs1 | nt | 12% | 12% | 0 | 5
CCN(Cc1nc2cc(Cl)ccc2c(=O)[nH]1)C(=O)c1ccc(C)c(NC(=O)c2ccco2)c1 | nt | 8.3µM* | 9.3µM* | nt | nt
c1cncc(-c2noc(CC3CCCCC3)n2)c1 | -7% | nt | 6% | 41* | 55*
COc1ccc(-c2c(N)n[nH]c2C)cc1OC | 4% | 1% | 6% | -1 | -7
CCCC(=O)Nc1nc2ccc3nc(C)sc3c2s1 | -5% | nt | ? | 40* | 95*
NC1=NC(=Nc2cccc(S(N)(=O)=O)c2)c2ccccc21 | 5% | 40% | 25% | 8 | -18
O=C(NCCCN1CCOCC1)c1ccc(S(=O)(=O)N2CCOCC2)cc1 | 10% | 22%[5.75 µM] | 4% | 26* | -9
COC(=O)CNc1c(-c2ccccn2)nc2ccc(Br)cn12 | -59% | -22% | 116% | 36* | 49*
O=C(CCC(=O)Nc1ccc(Cl)cc1Cl)N/N=C/c1ccc([N+](=O)[O-])o1 | nt | ? | ? | 2 | 38*
CC(C)C1N=C(c2ccc3c(c2)OCO3)CC(c2ccccc2O)N1 (stereo unspecified) | -125% | nt | ? | 39* | 79*
Cc1ccc(CS(=O)(=O)c2cn(CC(=O)N3CCOCC3)c3ccccc23)cc1 | 0% | ? | -6% | 19 | 16
O=C1c2ccccc2C(=O)C1c1ccc2ccccc2n1 | -12%[9.22 µM] | ? | 208% | 34* | 78*
Cc1ccc(C(=O)Nc2ccccc2-c2ccccc2)cc1[N+](=O)[O-] | 0% | 23% | 7% | -4 | -17
COc1ccc(C(=O)Nc2ccccc2C(=O)NCCN2CCOCC2)cc1 | -1% | nt | 0% | 13 | 36
O=C(CSc1nnc(Cc2cccs2)n1CCc1ccccc1)N1CCCc2ccccc21 | -4% | nt | 9.3µM* | 12 | -22
CCCCC(=O)Nc1nc2ccc3nc(C)sc3c2s1 | -45% | 10µM* | ? | 9 | 16
Cc1onc(-c2ccccc2)c1CNC(=O)C1COc2ccccc2O1 (stereo unspecified) | -4% | ? | 13µM* | 0 | -14
CC(=O)c1ccc(OCc2cc(C(=O)NCCn3nc(C)cc3C)no2)cc1 | 9% | ? | ? | 81* | 63*
C=CCN(CC=C)C(=S)NC(=O)Cc1cccc2ccccc12 | -6% | 4.1µM* | ? | 4 | 7
CCc1ccc(NC(=O)C2CCN(S(=O)(=O)c3c(C)noc3C)CC2)cc1 | 1% | 5.9µM* | -8% | 2 | -7
CC1CC(C)CN(C(=O)Cn2nnc(-c3ccc(Br)cc3)n2)C1 (stereo unspecified) | 2% | -13% | 0% | 7 | -3
CN1CCN(P(=O)(c2ccccc2)c2nc3ccccc3s2)CC1 (stereo unspecified) | -2% | 13µM* | 1% | -1 | 0
SMILES | NS1 function inh | Pf growth 96h | Pf growth 48h | CHX counter | Shiga toxin inh
CC1=C(C(=O)Nc2ccccc2F)C(c2cccs2)NC(=S)N1 (stereo unspecified) | 4% | ? | 7% | -2 | -13
CCN(CC)S(=O)(=O)c1ccc(N/N=C(\C)c2ccc(OC)cc2O)nc1 | -40% | ? | 13µM* | -1 | 10
CC(=O)Nc1cccc(OCc2ccc(S(=O)(=O)Cc3ccccc3)cc2)c1 | 7% | ? | -20% | 40* | 64*
COc1ccccc1C(=O)NNC(=O)c1cccc(C)c1 | -9% | ? | 110% | 23* | nt
O=C(NCCCSc1ccccc1)c1cc(Cl)ccc1O | 13% | 12µM* | ? | -5 | -21
Cn1cccc1Cc1nnc(SCC(=O)N2CCc3ccccc32)n1CCc1ccccc1 | 1% | ? | 13µM* | -3 | 11
Clc1ccc(OCc2nc(-c3ccncc3)no2)c(Br)c1 | -52% | 10% | 121% | 40* | 71*
CCC1CCC(N2CCN(c3cccc(OC)c3)CC2)CC1 (stereo unspecified) | 4% | 117% | 15% | -1 | -3
O=[N+]([O-])c1ccc(/C=C/c2ccc3cccc(O)c3n2)cc1 | 3% | -14% | nt | 60* | 98*
CCn1c(=O)c2cc(C(=O)NC(C)C)sc2c2ccccc21 | -10% | ? | -15% | -3 | -16
COc1ccc(O)c(CNc2ccccc2F)c1 | nt | 11% | 15% | 21 | 10
COc1cc2c(cc1NC(=O)CSc1ccccn1)oc1ccccc12 | 4% | ? | 19% | 15 | 25
CCOP(=O)(c1ccccc1)c1nc(-c2ccccc2C)oc1NCc1ccccc1 (stereo unspecified) | 6% | ? | 12µM* | -3 | 20
CCCOc1ccc(/C=C2\SC(N)=NC2=O)cc1OC | 8% | 22% | -6% | -1 | 22
c1ccc2c(c1)nnn1c3ccccc3nc21 | -103% | 42% | 189% | 34* | 80*
CNS(=O)(=O)c1cccc(C(=O)NCC(c2ccco2)N(C)C)c1 (stereo unspecified) | 25% | 41% | 4% | -3 | -9
O=C(N/N=C/c1ccc([N+](=O)[O-])o1)C1CCCC1 | -12% | ? | ? | 1 | 1
O=C1CCC(=O)N1OCCCOc1ccc2c(c1)CCC2 | -10% | nt | -8% | 10* | 0
CCC1CN(C(=O)Nc2ccc(C)cc2)c2cc(C)ccc2O1 (stereo unspecified) | -40% | 1% | ? | 12* | 21
Cc1ccc(-c2[nH]c(=S)[nH]c(=O)c2C#N)cc1 | 2% | 30% | 7% | -6 | 24
O=[N+]([O-])c1ccc(/C([O-])=C(/C(=S)Nc2ccccc2F)[n+]2ccccc2)cc1 | nt | 1% | 38% | 4 | 16
CN(C)S(=O)(=O)c1ccc(C(=O)Nc2nnc(SCC(=O)NCC3CCCO3)s2)cc1 (stereo unspecified) | 4% | ? | 4% | -4 | -19
O=C(Nc1ccc(N2CCOCC2)c(Cl)c1)c1c(F)c(F)c(F)c(F)c1F | -33% | 10% | -13% | -2 | -4
Cc1ccc(/C([O-])=C(/C(=S)NCc2ccccc2)[n+]2ccccc2)cc1[N+](=O)[O-] | nt | -22% | 9% | -3 | -5
Cc1ccc(NC(=O)c2csnn2)c(C)c1 | -1% | -8% | 47% | 22* | 32
COc1ccc(-n2c(COc3cccc4cccnc34)nnc2SCC(=O)O)cc1 | 1% | 4% | 0% | -1 | 15
Nc1nc(-c2ccc(F)cc2)cc(C(F)(F)F)n1 | 7% | nt | 5% | -1 | -11
O=C(O)CSc1nc2ccccc2n1-c1ccccc1 | -2% | -24% | 5% | 8 | -10
COc1ccccc1P(=O)(Cc1ccccc1[N+](=O)[O-])c1ccccc1 (stereo unspecified) | 8% | ? | -25% | -3 | -5
Cc1ccc2nc(SCCCCOc3ccccc3)[nH]c2c1 | -44% | ? | -16% | -2 | -13
